Drawing on PubChem BioAssay (NCATS), this text covers Potency and outcome for 42 compounds.

The target of test [1] is Voltage-gated inwardly rectifying potassium channel KCNH2 (Homo sapiens) (UniProt Q12809). Kind of test: qHTS Assay for Small Molecule Inhibitors of the Human hERG Channel Activity (AID 588834).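 Note: lower thallium flux fluorescence means stronger hERG block; nearly all actives have a fitted effect of over 50% in size.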 Note: potency is the fitted concentration of half-maximal effect. An outline of the steps: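 U2OS cells transduced with hERG via BacMam (MOI ~100), plated 2000/well, loaded with FluxOR thallium dye, compound ~10 min, then stimulation buffer; fluorescence decrease read kinetically; AC50 from Hill fits.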
(In general: In qHTS, concentration-response curves come from the screen itself.)

The target of test [2] is Luciferin 4-monooxygenase (Photinus pyralis) (UniProt P08659). Put plainly: Biochemical firefly luciferase enzyme assay for NPC (AID 624030). Note: nearly all actives have a fitted effect of over 70% in size. Note: potency is the fitted concentration of half-maximal effect. In short, it runs like this: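 Counter-screen for direct inhibition of the luciferase enzyme by approved-drug library compounds, run at 10 nM enzyme in 50 mM Tris acetate (final). Luminescence was read within 5 min of enzyme-buffer addition and normalized to PTC124 versus DMSO (0%).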

Test [3] is described as follows: S16 Schwann cell viability assay (CellTiter-Glo assay) (AID 624031).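 Note: native untransfected S16 rat Schwann cells; cellular ATP luminescence as a viability measure; series mostly up to about 58 µM; nearly all actives have a fitted effect of over 70% in size.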 In short, it runs like this:
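Concentration-effect curves come from CellTiter-Glo luminescence of S16 rat Schwann cells after 24 h compound exposure. Each reading was normalized to DMSO wells (0%) and wells without cells, and curves were ranked by r2 and response magnitude.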

Test [4] can be described thus: S16 Schwann cell PMP22 intronic element firefly luciferase assay (AID 624032). Note: series mostly up to about 58 µM; nearly all actives have a fitted effect of over 30% in size. In short, it runs like this: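 Rat S16 Schwann cells stably carrying a PMP22 intronic element-driven Fluc reporter were seeded overnight, then exposed to compounds for 24 h at 37 °C. Luminescence was normalized to PTC124 (positive control) and DMSO (0% activity).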
A short description of test [5]: S16 Schwann cell PMP22 intronic element beta-lactamase assay (AID 624044; calls by dose curve; note: nearly all actives have a fitted effect of over 15% in size). An outline of the steps: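 Rat S16 Schwann cells with beta-Lac driven by a PMP22 intronic element, compound-treated 24 h at 37 °C. LiveBLAzer FRET B/G read: 460 nm normalized to potassium clavulanate vs DMSO; 535 nm FRET as viability; concentration-effect curves classified.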
Test [6] deals with Glutaminase kidney isoform, mitochondrial (Homo sapiens) (UniProt O94925). Kind of test: qHTS for Inhibitors of Glutaminase (GLS): LOPAC Validation (AID 624146).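 Note: glutamate product detected by oxidase and peroxidase coupled Amplex red fluorescence gain; series mostly up to about 46 µM; nearly all actives have a fitted effect of over 60% in size.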 An outline of the steps: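 Read-out is an Amplex red fluorescence increase coupled through glutamate oxidase and HRP, measured before and after 30 min room-temperature incubation. hKGA is in 45 mM KH2PO4 (pH 8.2) with 0.02% Tween-20; glutamine added as 1mM solution.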

SMILES strings stand for the structures. Several values for one entry are separate records, joined by “and”; a condition that tells them apart may be missing. Equal entries are not always repeated. Records with an inconclusive call do not appear. A call without a number means that no potency is given here. Activity calls are given as the source filed them. Unless noted, calls come from the whole dose curve; as a rule, active = well fitted curve in the direction sought with a large enough effect; inconclusive = small, poorly fitted or top-dose-only effect, or another doubt; inactive = no such curve, though single readings can be large; an effect the other way counts as inactive or inconclusive.

Chain of Voltage-gated inwardly rectifying potassium channel KCNH2 (Homo sapiens) (Q12809 whole entry, looked up): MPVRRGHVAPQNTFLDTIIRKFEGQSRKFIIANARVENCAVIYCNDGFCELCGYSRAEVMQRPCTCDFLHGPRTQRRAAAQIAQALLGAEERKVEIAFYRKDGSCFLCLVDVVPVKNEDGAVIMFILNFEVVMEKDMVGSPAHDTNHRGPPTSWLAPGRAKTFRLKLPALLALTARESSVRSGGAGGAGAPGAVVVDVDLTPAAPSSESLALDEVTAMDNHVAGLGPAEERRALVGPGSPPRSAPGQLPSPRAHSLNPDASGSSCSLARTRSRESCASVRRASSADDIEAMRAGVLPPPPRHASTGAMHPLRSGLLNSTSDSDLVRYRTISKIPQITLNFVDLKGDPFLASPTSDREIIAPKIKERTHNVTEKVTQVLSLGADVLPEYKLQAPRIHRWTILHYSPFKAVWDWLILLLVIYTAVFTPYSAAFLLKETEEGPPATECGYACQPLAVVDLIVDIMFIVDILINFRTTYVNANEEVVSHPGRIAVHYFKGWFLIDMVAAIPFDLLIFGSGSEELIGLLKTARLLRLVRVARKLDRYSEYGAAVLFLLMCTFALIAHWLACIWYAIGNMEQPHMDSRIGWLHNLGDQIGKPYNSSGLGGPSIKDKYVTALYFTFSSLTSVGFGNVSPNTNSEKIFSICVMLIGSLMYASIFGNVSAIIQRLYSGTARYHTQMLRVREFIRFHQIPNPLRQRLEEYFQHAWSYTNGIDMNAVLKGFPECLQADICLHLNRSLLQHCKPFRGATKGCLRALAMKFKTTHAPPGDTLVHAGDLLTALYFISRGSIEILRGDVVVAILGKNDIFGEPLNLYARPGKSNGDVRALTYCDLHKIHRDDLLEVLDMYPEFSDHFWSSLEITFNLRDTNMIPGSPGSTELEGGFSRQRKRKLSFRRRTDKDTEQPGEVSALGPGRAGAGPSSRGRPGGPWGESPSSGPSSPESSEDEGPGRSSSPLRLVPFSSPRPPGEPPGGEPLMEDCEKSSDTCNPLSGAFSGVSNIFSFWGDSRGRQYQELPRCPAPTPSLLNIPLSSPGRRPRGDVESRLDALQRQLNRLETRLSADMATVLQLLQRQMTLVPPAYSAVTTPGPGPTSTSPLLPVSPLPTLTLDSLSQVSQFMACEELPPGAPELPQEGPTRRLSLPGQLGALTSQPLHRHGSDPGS
Chain of Glutaminase kidney isoform, mitochondrial (Homo sapiens) (O94925 whole entry, looked up, canonical isoform): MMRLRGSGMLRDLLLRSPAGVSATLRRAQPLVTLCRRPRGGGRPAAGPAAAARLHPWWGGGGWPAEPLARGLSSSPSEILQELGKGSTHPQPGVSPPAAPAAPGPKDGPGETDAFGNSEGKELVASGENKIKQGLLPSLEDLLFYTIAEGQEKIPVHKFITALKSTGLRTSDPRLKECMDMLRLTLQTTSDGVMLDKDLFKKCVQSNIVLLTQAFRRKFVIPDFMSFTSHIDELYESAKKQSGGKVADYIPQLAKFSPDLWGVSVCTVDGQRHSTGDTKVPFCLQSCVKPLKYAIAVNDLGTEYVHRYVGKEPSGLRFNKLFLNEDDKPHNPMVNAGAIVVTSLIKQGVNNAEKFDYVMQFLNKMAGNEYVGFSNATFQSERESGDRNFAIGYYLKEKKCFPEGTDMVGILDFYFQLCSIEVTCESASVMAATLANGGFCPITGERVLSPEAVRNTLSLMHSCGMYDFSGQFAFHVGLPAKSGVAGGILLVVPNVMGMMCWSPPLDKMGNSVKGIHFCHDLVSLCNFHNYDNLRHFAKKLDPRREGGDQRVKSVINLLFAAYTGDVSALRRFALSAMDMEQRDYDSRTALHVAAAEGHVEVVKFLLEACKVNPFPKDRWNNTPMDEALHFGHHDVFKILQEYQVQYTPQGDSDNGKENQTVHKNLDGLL
Chain of Luciferin 4-monooxygenase (Photinus pyralis) (P08659 whole entry, looked up): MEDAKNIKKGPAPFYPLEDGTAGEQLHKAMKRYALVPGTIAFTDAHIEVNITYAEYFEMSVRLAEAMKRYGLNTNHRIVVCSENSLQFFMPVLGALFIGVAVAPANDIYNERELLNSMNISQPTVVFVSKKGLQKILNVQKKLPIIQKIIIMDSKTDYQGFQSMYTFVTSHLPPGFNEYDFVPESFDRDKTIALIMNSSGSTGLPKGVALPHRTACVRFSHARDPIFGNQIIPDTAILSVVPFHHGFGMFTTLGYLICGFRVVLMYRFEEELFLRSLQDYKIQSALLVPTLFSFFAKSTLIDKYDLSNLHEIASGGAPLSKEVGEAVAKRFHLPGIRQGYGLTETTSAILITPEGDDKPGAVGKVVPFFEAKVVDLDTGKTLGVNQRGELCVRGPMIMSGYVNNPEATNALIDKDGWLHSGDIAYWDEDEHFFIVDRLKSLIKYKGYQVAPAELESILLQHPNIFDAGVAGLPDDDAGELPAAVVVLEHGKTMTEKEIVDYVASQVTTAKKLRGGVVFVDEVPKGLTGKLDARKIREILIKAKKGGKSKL

With `COc1ccc2c(c1)C13CCCC[C@@H]1C(C2)N(C)CC3` (some centres undefined), the Potency entry in test [1], in test [2] and in test [4] was “inactive” each time. Also, the compound was called inactive in test [3] and in test [5].

Regarding `CCCCCCCCCC(=O)O[C@H]1CC[C@H]2[C@@H]3CCC4=CC(=O)CC[C@@H]4[C@H]3CC[C@]12C`, the Potency result in test [1], in test [2] and in test [4] was “inactive” in each case. In addition, the compound was classed as inactive in test [3] and in test [5].

In the case of `CCC1(c2ccccc2)C(=O)N(COC)C(=O)N(COC)C1=O`, the Potency result in test [1], in test [2] and in test [4] was “inactive” each time. Further, the outcome in test [3] was inactive.

Consider `O=[N+]([O-])O[C@H]1CO[C@H]2[C@@H]1OC[C@H]2O[N+](=O)[O-]`, for which, in test [1], the Potency entry is “inactive”.

Regarding `O=C(CCCN1CCC2(CC1)C(=O)NCN2c1ccccc1)c1ccc(F)cc1`, the Potency in test [1] was 1.78 µM (active) and 1 µM (active). Besides, the Potency result in test [2], in test [4] and in test [6] was “inactive” in each case. The result in test [3] and in test [5] was inactive.

With `CC(C)(C)NCC(O)c1cc(Cl)c(N)c(C(F)(F)F)c1` (centres undefined), the Potency result in test [1], in test [2] and in test [4] was “inactive” each time. In addition, in test [3], the call was inactive.

As to `NNc1ccccc1`, the Potency entry in test [1], in test [2] and in test [4] was “inactive” throughout. In addition, the result in test [3] was inactive.

On to `CN1C(=O)CC(=O)N(c2ccccc2)c2cc(Cl)ccc21`, for which the Potency entry in test [1], in test [2] and in test [4] was “inactive” throughout. Besides, the outcome in test [3] was inactive.

For the compound `CCCCCCC(=O)CCCCCC/C=C/C[C@@H](O)[C@H](O)[C@@](N)(CO)C(=O)O`, the Potency entry in test [1] and in test [2] was “inactive” each time. In addition, the call in test [3] was inactive.

Consider `CC(Cc1ccccc1)NCCn1cnc2c1c(=O)n(C)c(=O)n2C` (centres undefined), for which the Potency entry in test [2] was “inactive”.

Take `CCC1(c2ccc(N)cc2)CCC(=O)NC1=O` (centres undefined): the Potency result in test [1] and in test [6] was “inactive” throughout.

For `c1ccc2c(c1)sc1ccccc12`, the Potency result in test [1] and in test [4] was “inactive” throughout. In addition, in test [3], the result was inactive.

As for `CCCN(CCC)C(=O)Cc1c(-c2ccc(Cl)cc2)nc2ccc(Cl)cn12`, in test [2], the Potency entry was “inactive”.

On to `CN1C(=O)C(O)N=C(c2ccccc2)c2cc(Cl)ccc21` (centres undefined), for which the Potency entry in test [2] and in test [4] was “inactive” each time. Moreover, the outcome in test [3] and in test [5] was inactive.

In the case of `CC(C)COC(=O)c1ccc(N)cc1`, the Potency entry in test [4] was “inactive”.

In the case of `O=C(Nc1ccc(Br)cc1)c1cc(Br)cc(Br)c1O`, the Potency in test [2] is 11.4 µM (active). The Potency entry in test [4] was “inactive”. In addition, the outcome in test [5] was inactive.

For the compound `COCCCOc1ccnc(CS(=O)c2nc3ccccc3[nH]2)c1C` (centres undefined), the Potency result in test [4] is “inactive”.

As to `C[C@]12CC[C@@H]3c4ccc(OC(=O)N(CCCl)CCCl)cc4CC[C@H]3[C@@H]1CC[C@@H]2OP(=O)(O)O`, the Potency entry in test [2] was “inactive”.

`CCc1cc2c(s1)-n1c(C)nnc1CN=C2c1ccccc1Cl`: the Potency result in test [2] was “inactive”.

As to `CCN[C@@H](C)Cc1ccccc1`, the Potency result in test [2] is “inactive”.

Take `CN1C(=O)COc2c(C(=O)NC3CN4CCC3CC4)cc(Cl)cc21` (centres undefined): the Potency entry in test [2] and in test [4] was “inactive” each time. Moreover, the call in test [3] was inactive.

For the compound `CC(C)N(CCC(C(N)=O)(c1ccccc1)c1ccccn1)C(C)C` (centres undefined), in test [6], the Potency entry was “inactive”.

Turning to `COC(=O)C(Cl)C(=O)OC`, the Potency result in test [2] is “inactive”.

Turning to `C[C@]12CC[C@@H]3c4ccc(OC(=O)N(CCCl)CCCl)cc4CC[C@H]3[C@@H]1CC[C@@H]2O`, the Potency entry in test [1] and in test [4] was “inactive” throughout. The result in test [3] and in test [5] was inactive.

Take `CCN(CC)C(=O)[C@@H]1C=C2c3cccc4[nH]cc(c34)C[C@H]2N(C)C1`: the Potency result in test [2] is “inactive”.

With `O=C1Nc2ccc(Cl)cc2C(c2ccccc2)=NC1O` (centres undefined), the Potency result in test [2] and in test [4] was “inactive” throughout. The result in test [3] and in test [5] was inactive.

In the case of `COc1cc(CCN)cc(OC)c1OC`, the Potency result in test [2] was “inactive”.

Regarding `C[C@H](N)C(=O)c1ccccc1`, the Potency entry in test [2] was “inactive”.

As for `O=c1oc2ccccc2c(O)c1Cc1c(O)c2ccccc2oc1=O`, the Potency entry in test [2] and in test [4] was “inactive” each time. For the same compound, in test [3], the compound was classed as inactive.

Regarding `COc1cccc(C(=O)CCN[C@@H](C)[C@H](O)c2ccccc2)c1`, the Potency result in test [2] is “inactive”.

For the compound `O=C1Nc2ccc(Cl)cc2C(c2ccccc2Cl)=NC1O` (centres undefined), the Potency entry in test [2] and in test [4] was “inactive” in each case. Moreover, the compound was called inactive in test [5].

Regarding `CN(C)CCc1c[nH]c2cccc(OP(=O)(O)O)c12`, the Potency result in test [2] is “inactive”.

As to `CCN[C@@H](C)Cc1cccc(C(F)(F)F)c1`, in test [2], the Potency entry is “inactive”.

Take `O=C(O[C@H]1CN2CCC1CC2)N1CCc2ccccc2[C@@H]1c1ccccc1`: the Potency result in test [4] is “inactive”.

Take `NC(=O)CC[C@@H]1NC(=O)[C@H](Cc2ccccc2)NC(=O)[C@H](Cc2ccc(O)cc2)NC(=O)[C@@H](N)CSSC[C@@H](C(=O)N2CCC[C@H]2C(=O)N[C@@H](CCCN=C(N)N)C(=O)NCC(N)=O)NC(=O)[C@H](CC(N)=O)NC1=O`: the Potency entry in test [4] is “inactive”.

Consider `COc1ccc2c(c1OC)C(=O)O[C@H]2[C@@H]1c2cc3c(cc2CCN1C)OCO3`, for which the Potency result in test [2], in test [4] and in test [6] was “inactive” in each case. Besides, the outcome in test [3] and in test [5] was inactive.

With `CNCC(=O)c1ccc(O)c(O)c1`, the Potency entry in test [2] was “inactive”.

`COc1cc(CC(C)N)cc(OC)c1OC` (centres undefined): the Potency entry in test [2] was “inactive”.

With `Cc1ncsc1CCCl`, the Potency result in test [2], in test [4] and in test [6] was “inactive” in each case. Further, in test [3], the compound was called inactive.

For the compound `CC(C)(C)c1ccc(O)cc1`, the Potency entry in test [2] and in test [4] was “inactive” each time. Further, in test [3], the result was inactive.

As to `Clc1cccc(SC2CCNCC2)n1`, the Potency entry in test [2] is “inactive”. The compound was called inactive in test [5].

`CC(NC(C)(C)C)C(=O)c1cccc(Cl)c1` (centres undefined): the Potency result in test [6] is “inactive”.
